Laboratory results reported in PubChem BioAssay (NCATS).
Records with an inconclusive call do not appear. Entries that show only a call come without a potency. Active and inactive are the calls of the source. The call rests on the fitted dose curve; in most records, active means well fitted inhibition curve with a large enough effect; inconclusive means small, poorly fitted or top-dose-only effect; inactive means flat fitted curve, though single readings scatter. Where a SMILES comes first, the peptide text is derived from it. Bridges are numbered along the chain shown (N, C = ends). [ ]: non-standard residue; d: D form. hArg = N=C(N)NCCCC[C@H](N)C(=O)O; Mpa = O=C(O)CCS

Tests used:
Experiment in all cases: qHTS profiling for inhibitors of Plasmodium falciparum proliferation (AID 504749); further: nearly all actives have a fitted effect of over 60% in size
Details in all cases: P. falciparum in erythrocytes, SYBR Green DNA, 72 h; series mostly up to 28.7 µM
CP211 = test system: CP211
Outline: (§1)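 SYBR Green fluorescence (ex 485 nm, em 535 nm) reports parasite DNA after 72 h compound exposure of infected red cells at 0.3% parasitemia, 2.5% hematocrit; signal normalized to 0.29 uM artemisinin and vehicle wells.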

CP215 = test system: CP215
Outline: as §1

CP217 = test system: CP217
Outline: as §1

CP237 = test system: CP237
Outline: as §1

CP238 = test system: CP238
Outline: as §1

CP247 = test system: CP247
Outline: as §1

CP250 = test system: CP250
Outline: as §1

CP252 = test system: CP252
Outline: as §1

CP256 = test system: CP256
Outline: as §1

CP262 = test system: CP262
Outline: as §1

CP265 = test system: CP265
Outline: as §1

CP266 = test system: CP266
Outline: as §1

CP268 = test system: CP268
Outline: as §1

CP269 = test system: CP269
Outline: as §1

CP286 = test system: CP286
Outline: as §1

CP291 = test system: CP291
Outline: as §1

CP297 = test system: CP297
Outline: as §1

CP305 = test system: CP305
Outline: as §1

CP315 = test system: CP315
Outline: as §1

CP260 = test system: CP260
Outline: as §1
Potency means the concentration at half of the fitted maximal effect.

Row | Structure (SMILES) | outcome (CP211) | Potency (CP215) | outcome (CP217) | Potency (CP237) | Potency (CP238) | Potency (CP247) | Potency (CP250) | outcome (CP252) | outcome (CP256) | outcome (CP262) | Potency (CP265) | outcome (CP266) | Potency (CP268) | outcome (CP269) | Potency (CP286) | outcome (CP291) | outcome (CP297) | Potency (CP305) | outcome (CP315) | Potency (CP260)
1 | CCN(CC)C(=O)c1cccc(C)c1 | inactive | inactive | inactive | inactive | inactive | inactive | inactive | inactive | inactive | inactive | inactive | inactive | inactive | inactive | inactive | inactive | inactive | inactive | inactive | 
2 | CC1CCc2cc(F)cc3c(=O)c(C(=O)O)cn1c23 (stereo not drawn) | inactive | inactive | inactive | inactive | inactive | inactive | inactive | inactive | inactive | inactive | inactive | inactive | inactive | inactive | inactive |  | inactive | inactive | inactive | inactive
3 | Cc1cc(O)cc(C)c1Cl | inactive | inactive | inactive | inactive | inactive | inactive | inactive | inactive | inactive | inactive | 11.2 µM (active) | inactive | inactive |  | inactive | inactive | inactive |  | inactive | 
4 | C=CCSCC1Nc2cc(Cl)c(S(N)(=O)=O)cc2S(=O)(=O)N1 (stereo not drawn) | inactive | inactive | inactive | inactive | inactive | inactive | inactive | inactive | inactive | inactive | inactive | inactive | inactive | inactive | inactive | inactive | inactive | inactive | inactive | 
5 | NCc1ccc(S(N)(=O)=O)cc1 | inactive | inactive | inactive | inactive | inactive | inactive | inactive | inactive | inactive | inactive |  | inactive | inactive | inactive | inactive | inactive | inactive | inactive | inactive | 
6 | COc1ccc(Cc2cnc(N)nc2N)cc1OC | inactive | inactive | inactive | inactive | inactive | inactive | inactive | inactive | inactive | inactive | inactive | inactive | inactive | inactive | inactive | inactive |  | inactive | inactive | 
7 | CCOc1cc(NC(C)=O)ccc1C(=O)OC | inactive | inactive | inactive | inactive | inactive | inactive | inactive | inactive | inactive | inactive | inactive |  | inactive | inactive | inactive | inactive | inactive | inactive | inactive | inactive
8 | CCOC(N)=O | inactive | inactive | inactive | inactive | inactive | inactive | inactive | inactive | inactive | inactive | inactive | inactive | inactive | inactive | inactive | inactive | inactive | inactive | inactive | 
9 | Cc1c(C)c2c(c(C)c1OC(=O)c1cccnc1)CC[C@@](C)(CCC[C@H](C)CCC[C@H](C)CCCC(C)C)O2 | inactive | inactive | inactive | inactive | inactive | inactive | inactive | inactive | inactive | inactive | inactive |  | inactive | inactive | inactive | inactive | inactive | inactive | inactive | inactive
10 | CN/C(=C\[N+](=O)[O-])NCCSCc1csc(CN(C)C)n1 | inactive | inactive | inactive | inactive | inactive | inactive | inactive | inactive | inactive | inactive | inactive |  | inactive | inactive | inactive | inactive | inactive | inactive | inactive | inactive
11 | CCOc1ccc(C(=O)OCCN(CC)CC)cc1 | inactive | inactive | inactive | inactive | inactive | inactive | inactive | inactive | inactive |  | inactive | inactive | inactive | inactive | inactive | inactive | inactive | inactive | inactive | inactive
12 | Cc1ccsc1C(=CCCN1CCC[C@@H](C(=O)O)C1)c1sccc1C | inactive | inactive | inactive | inactive | inactive | inactive | inactive | inactive | inactive | inactive | inactive |  | inactive | inactive | inactive | inactive | inactive |  | inactive | inactive
13 | C[C@@H]1O[C@@H](OC[C@H]2O[C@@H](Oc3c(-c4ccc(O)c(O)c4)oc4cc(O)cc(O)c4c3=O)[C@H](O)[C@@H](O)[C@@H]2O)[C@H](O)[C@H](O)[C@H]1O | inactive | inactive | inactive | inactive | inactive | inactive | inactive | inactive | inactive | inactive | inactive |  | inactive | inactive | inactive | inactive | inactive | inactive | inactive | inactive
14 | NC(=O)[C@@H]1CSSCCC(=O)N[C@@H](CCCCN=C(N)N)C(=O)NCC(=O)N[C@@H](CC(=O)O)C(=O)N[C@@H](Cc2c[nH]c3ccccc23)C(=O)N2CCC[C@H]2C(=O)N1 ([Mpa][hArg]GDWPC-NH2; disulfide 1-7) | inactive | inactive | inactive | inactive | inactive | inactive | inactive | inactive | inactive | inactive | inactive |  | inactive | inactive | inactive | inactive | inactive | inactive | inactive | inactive
15 | COC(=O)c1ccc(O)cc1 | inactive | inactive | inactive | inactive | inactive | inactive | inactive | inactive | inactive | inactive | inactive |  | inactive | inactive | inactive | inactive | inactive | inactive |  | inactive
16 | CC(=O)N[C@@H](Cc1ccc(O)cc1)C(=O)O | inactive | inactive | inactive | inactive | inactive | inactive | inactive | inactive |  | inactive | inactive | inactive | inactive | inactive | inactive | inactive | inactive | inactive | inactive | inactive
17 | NS(=O)(=O)c1ccc(C(=O)O)cc1 | inactive | inactive | inactive | inactive | inactive | inactive | inactive | inactive | inactive |  | inactive | inactive | inactive | inactive | inactive | inactive | inactive | inactive | inactive | inactive
18 | COc1ccc(O)cc1 | inactive | inactive | inactive | inactive | inactive |  | inactive | inactive | inactive | inactive | inactive | inactive | inactive | inactive | inactive | inactive | inactive | inactive | inactive | inactive
19 | O=C(c1ccccc1)C(O)c1ccccc1 (stereo not drawn) | inactive | inactive | inactive | inactive | inactive |  |  | inactive | inactive | inactive | inactive | inactive | inactive | inactive | inactive |  | inactive | inactive | inactive | inactive
20 | Cc1onc(-c2ccccc2)c1-c1ccc(S(N)(=O)=O)cc1 | inactive |  | inactive | inactive | inactive | inactive | inactive | inactive | inactive | inactive | inactive | inactive | inactive | inactive | inactive | inactive | inactive | inactive |  | inactive
21 | O=C1c2ccccc2C(=O)C1c1ccc(Br)cc1 | inactive |  |  | inactive | inactive | inactive | inactive | inactive |  | inactive |  | inactive | inactive |  |  | inactive | inactive | inactive |  | 
22 | COc1nccnc1NS(=O)(=O)c1ccc(N)cc1 | inactive |  | inactive | inactive | inactive | inactive | inactive | inactive | inactive | inactive | inactive | inactive | inactive | inactive | inactive | inactive | inactive | inactive |  | inactive
23 | Cc1ncc(CO)c(CN)c1O | inactive |  | inactive | inactive | inactive | inactive | inactive | inactive | inactive |  | inactive | inactive | inactive | inactive | inactive | inactive | inactive | inactive | inactive | inactive
24 | CCN(CC)CC1CCCCN1CC(=O)N1c2ccccc2C(=O)Nc2cccnc21 (stereo not drawn) |  | inactive | inactive | inactive | inactive | inactive | inactive | inactive | inactive | inactive | inactive | inactive | inactive | inactive | inactive | inactive | inactive | inactive | inactive | inactive
